Screening results as filed in PubChem BioAssay.
Only some compounds are listed: those with a hit (about 17% of all), similar ones and a draw of the others.
ATXN2 expr inh = Primary qHTS for Inhibitors of ATXN expression. HEK-293 ATXN2-luciferase reporter, luminescence, 24 h. Potency, µM (doses to about 57 µM), for the others: at the top dose activity change, negative = inhibition, usual class: inhibitors. 360,000 tested, 0.72% active. AID 1745845, 2022; also: % is scaled to controls: 0 for no effect and ±100 for the full control effect; nearly all actives have a fitted effect of over 55% in size
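qHTS (up to 57 uM final) was run with 24 h compound exposure of reporter cells at 37 °C. Each well was multiplexed: SteadyGlo luminescence measured ATXN2-luciferase expression after a fluorogenic Gly-Phe-AFC viability readout (25 uM final).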
TDP1 cell CPT = qHTS for Inhibitors of human tyrosyl-DNA phosphodiesterase 1 (TDP1): qHTS in cells in presence of CPT; chicken DT40 Tdp1-/-;hTDP1 cells + 20 nM CPT, ATP luminescence, 48 h; Potency, µM (top dose mostly 46.2 µM), inactives show at the top dose activity change, negative = growth inhibition, actives largely listed as inhibitors; 420,000 tested, 12% active; AID 686979, 2013; also: % is scaled to controls: 0 for no effect and ±100 for the full control effect; nearly all actives have a fitted effect of over 55% in size
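Chicken DT40 Tdp1-/- cells stably complemented with human TDP1 were seeded at 400 cells/well in medium containing 20 nM camptothecin, exposed to pin-transferred compounds, and grown at 37 °C for at least 48 hr. Viability was read as ATP luminescence.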
TGFb SMAD3 inh = qHTS for Inhibitors of TGF-b. 410,000 tested, 1.2% active. HepG2 CAGA-GFP TGF-b/SMAD3 reporter, GFP fluorescence, 18 h; TGF-beta stimulated, 500 pg/mL final. Potency, µM (series often up to 46.1 µM), for the others: top-dose activity, negative = inhibition, actives largely listed as inhibitors; also: % is scaled to controls: 0 for no effect and ±100 for the full control effect; nearly all actives have a fitted effect of over 65% in size
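TGF-beta reporter screen: HEPG2 CAGA-GFP, 1% FBS, 500 pg/mL TGF-beta final, 18 h; per-cell GFP summed per well; curves fitted and categorized by class.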
HepG2 viability = qHTS for Inhibitors of TGF-b: Cytotox Counterscreen; HepG2 CAGA-GFP viability, ATP luminescence, 18 h; Potency, µM (doses to about 46.1 µM), for inactives: at the top dose activity change, negative = cytotoxicity, actives largely listed as cytotoxic; 410,000 tested, 0.76% active
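HepG2 CAGA-GFP cells (1000/well, DMEM with 1% FBS) received compound, then TGF-beta at 500 pg/mL final, and were incubated 18 hours at 37 degrees C. Viability was read by CellTiter-Glo luminescence. Media-only wells were set as complete cell-killing and DMSO as no toxicity.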
DT40 TDP1 no CPT = qHTS for Inhibitors of human tyrosyl-DNA phosphodiesterase 1 (TDP1): qHTS in cells in absence of CPT; 420,000 tested, 15% active; Potency, µM (series often up to 46.2 µM), inactives show at the top dose activity change, negative = growth inhibition, usual class: inhibitors; DT40 Tdp1-/- hTDP1 cells, no CPT, ATP luminescence, 48 h; also: % is scaled to controls: 0 for no effect and ±100 for the full control effect; nearly all actives have a fitted effect of over 55% in size
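Stably hTDP1-transfected Tdp1-null chicken DT40 cells were treated with library compounds minus camptothecin and grown for at least 48 hr at 37 °C, after which cellular ATP was quantified by luminescence.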
S2 tox = Viability Counterscreen for Primary qHTS for Inhibitors of ATXN expression; AID 651635, 2014; S2 cells (HEK-293 line with an ATXN2-luciferase reporter) viability, CellTiter-Fluor protease fluorescence, 24 h; Potency, µM (titrated, usually from 56.7 µM), hits mostly cytotoxic; 400,000 tested, 0.49% active; also: nearly all actives have a fitted effect of over 40% in size
* hit, by the source's call; i = inactive; ? = inconclusive; . = no result given. Calls follow the shape of the dose curve; as a rule, active = well fitted curve in the direction sought with a large enough effect; inconclusive = small, poorly fitted or top-dose-only effect, or another doubt; inactive = no such curve, though single readings can be large; an effect the other way counts as inactive or inconclusive. Potency is read from the fitted curve at half-maximal effect.

SMILES	ATXN2 expr inh	TDP1 cell CPT	TGFb SMAD3 inh	HepG2 viability	DT40 TDP1 no CPT	S2 tox
Cc1cc(C)cc(N2C(=O)CC(Sc3ncn[nH]3)C2=O)c1 (stereo unspecified)	-10.6%	2.59µM*	0.1%	-8.2%	1.46µM*	i
Cc1c(NC(=O)Nc2ccc(Br)cc2F)sc2nc3n(c(=O)c12)CCC(C)CC3 (stereo unspecified)	6.4%	3.66µM*	-20.6%	-21.2%	?	i
CCNC(=O)C1CCCN1S(=O)(=O)c1ccc2ccccc2c1 (stereo unspecified)	3.8%	?	-0.3%	-2.6%	-23.4%	i
CS(=O)(=O)Nc1ccc(C(=O)NC2CCCC2)cc1	4.8%	0.9%	4.1%	-0.7%	3.3%	i
CC1(C)CC(=O)c2sc(N3CCCCC3)nc2C1	42.7%	-0.2%	29.9%	-11.0%	-13.2%	i
Cc1ccc(OCC(=O)NNC(=O)C2CCN(c3ncnc4sc(C)c(C)c34)CC2)cc1	-34.2%	?	-11.1%	-22.2%	?	i
Cc1ccc(S(=O)(=O)N2C[C@]3(O)C[C@@H]4C(=O)N(c5ccccc5)C(=O)[C@@H]4C[C@]3(OC(=O)Nc3c(C)noc3C)C2)cc1	12.8%	-3.2%	3.7%	0.8%	-5.0%	i
CCCCOc1ccc(C2=NC(c3ccccc3)=Nc3ccc(OC)cc3N2)cc1	17.4%	16.4µM*	7.9%	-3.9%	23.1µM*	i
CCNC(=O)C(=O)N/N=C/c1cc([N+](=O)[O-])ccc1O	-35.4%	14.6µM*	0.0%	-21.1%	?	?
Cc1ccc(S(=O)(=O)N(C)Cc2ccc(C(=O)N/N=C/c3ccc(OC(F)F)cc3OC(F)F)cc2)cc1	-16.6%	?	-27.0%	-3.5%	23.1µM*	i
COc1ccccc1/C=C/C=N\N1CCN(Cc2ccccc2Cl)CC1	-5.4%	?	?	-12.1%	29.1µM*	i
Cc1ccc(-n2c(-c3ccccc3)nnc2-c2cccs2)cc1	0.3%	?	4.0%	-7.3%	-5.7%	i
C=C[C@@]1(C)C[C@H](OC(=O)CSC(C)(C)CNC(=O)[C@@H](N)C(C)C)[C@@]2(C)C(C)CC[C@@]3(CCC(=O)[C@@H]32)[C@H](C)[C@H]1O (stereo partly specified)	.	0.112µM*	?	-33.5%	0.0794µM*	.
COc1ccc(C(CCNC(C)c2ccccc2)C(C)C)cc1 (stereo unspecified)	-24.9%	?	?	-94.0%	16.4µM*	i
Cc1cccc(NC(=O)CSc2nc3n[nH]c(C)c3c(=N)n2-c2cccc(Cl)c2)c1	.	18.4µM*	?	-32.9%	14.6µM*	.
CC1(C(=O)NS(=O)(=O)c2ccc(Cl)cc2)CCN1C(=O)C/C=C/c1ccccc1 (stereo unspecified)	?	-3.4%	-10.7%	-12.6%	-10.9%	i
CC(C)C[C@@H]1Cc2[nH]c(=S)[nH]c(=O)c2[C@H](CCc2ccccc2)O1	1.6%	?	.	.	?	i
COc1ccccc1-[n+]1c(C)cc(/C=C2\Sc3ccccc3N2C)cc1C	.	0.0651µM*	115.2%	-103.0%	0.0206µM*	?
O=C(Nc1ccc(F)cc1)Nc1ccc2snnc2c1	?	3.66µM*	?	-40.7%	6.51µM*	i
COCCNc1nc(NCc2cc(-c3ccc(OC)cc3)no2)c2sccc2n1	-22.4%	?	?	-41.0%	18.4µM*	?
COC(=O)c1ccccc1NC(=O)COC(=O)CO/N=C(\C)c1ccc2c(c1)OCO2	-10.5%	-9.6%	12.5%	0.1%	-28.7%	i
O=C(C[C@H]1C/C=C/CC[C@@H](Cc2ccc(F)cc2)C(=O)OC[C@H](c2ccccc2)NC1=O)NCCO	0.2%	-14.5%	-0.6%	-8.9%	-21.4%	i
COc1ccc(Nc2c(C3CC3)nc3nc(C)cc(C)n23)cc1	-2.6%	?	.	.	?	?
CCOC(=O)c1nnc(-c2ccc(C)cc2)nc1Oc1ccccc1Cl	7.0%	?	?	-16.9%	?	i
CC(C)(C)n1cnc2cc(NCc3ccccc3Cl)ccc21	0.3%	?	-20.4%	-33.0%	14.6µM*	i
SMILES	ATXN2 expr inh	TDP1 cell CPT	TGFb SMAD3 inh	HepG2 viability	DT40 TDP1 no CPT	S2 tox
CCCCCCCCN1[C@@H](CC(=O)OCC)c2cc(C(F)(F)F)ccc2S1(=O)=O	-4.2%	?	?	-21.2%	16.4µM*	i
FC(F)Oc1ccc(NC(=S)Nn2cnnc2)cc1	?	?	15.8µM*	1.8%	?	i
Cn1cc(-c2coc3c(C(=O)NCc4cccc(Cl)c4)cccc23)cn1	-34.2%	?	-14.1%	-10.7%	5.8µM*	?
Cc1nc(S(=O)(=O)c2ccc(Cl)cc2)c(NCc2ccccc2)o1	-0.5%	?	-10.7%	4.6%	?	i
CCOC(CNC(=O)CN1C(=O)COc2ccc(S(=O)(=O)N3CCCC3)cc21)OCC	-5.7%	-6.2%	6.2%	-1.2%	25.3%	i
O=C(CN1C(=O)NC(c2ccccc2)(c2ccccc2)C1=O)NCc1ccccc1	7.4%	-0.7%	-12.6%	-1.3%	13.0%	i
Cc1cccc(NCC(=O)N/N=C/c2cccc(Br)c2)c1	?	?	-18.8%	-25.8%	?	?
CCCNC(=O)CCn1c(-c2ccc(C)cc2)cc(C(=O)OCC)c1C	23.0%	?	-23.7%	-10.7%	?	i
CCOc1ccc(NC(=O)c2nc(S(=O)(=O)Cc3ccccc3C)ncc2Cl)cc1	.	1µM*	12.6µM*	-100.7%	0.708µM*	.
O=C(c1ccccc1-c1ccccc1)N1CCN(c2ccccn2)CC1	-13.3%	3.26µM*	-26.3%	-46.7%	2.59µM*	i
FC(F)(F)c1nc(N2CCCC2)ncc1-c1nnnn1-c1ccc(Cl)cc1	-25.5%	20.6µM*	?	-28.8%	18.4µM*	i
N/C(=N\N=C/c1ccc(Br)cc1)N/N=C\c1ccc(Br)cc1	-2.5%	?	?	11.2µM*	?	i
Cc1ccccc1Nc1c(-c2ccc(Br)o2)nc2ccc(Cl)cn12	7.2%	?	0.0%	-36.0%	?	i
